# Measurements: PMC12820563, “FoxP3 forms a head-to-head dimer in vivo and stabilizes its multimerization on adjacent microsatellites”
# Over roughly 16,000 sequences, “rpm ratio (pull-down/input)” has its median near 0.5; the highest 2% begin near 5.5. Shown is part of a subset that was picked to be rich in the highest values.
# Target: T1, MBP-FoxP3dN (Mus musculus, UniProt Q99JB6 188-423)
# T1 sequence: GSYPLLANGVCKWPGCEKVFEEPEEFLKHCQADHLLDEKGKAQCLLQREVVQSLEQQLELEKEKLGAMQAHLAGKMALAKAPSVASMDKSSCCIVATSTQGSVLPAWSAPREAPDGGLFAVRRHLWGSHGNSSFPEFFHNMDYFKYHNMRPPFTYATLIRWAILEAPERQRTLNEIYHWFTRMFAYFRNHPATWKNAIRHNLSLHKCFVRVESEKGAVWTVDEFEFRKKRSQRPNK
# Assay: PD-seq (MBP pull-down with sequencing); 20 mM Tris-HCl pH 7.5, 100 mM NaCl, 1.5 mM MgCl2, 0.4 uM protein, 0.1 uM dsDNA library, 30 min, room temperature, amylose pull-down; high values mean tight binding
# Conditions: protein: recombinant; tags: His6-MBP; chain copies: 2; dsDNA, one strand shown
# Method in brief: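 In Tris pH 7.5 buffer with NaCl and MgCl2, 0.4 µM His6-MBP-tagged mouse FoxP3 or FoxP1 fragment lacking the N-terminus, from E. coli, met 0.1 µM Klenow-filled double-stranded degenerate DNA library for 30 min at room temperature. Three washes on amylose resin followed capture of the complexes, then proteinase K release of DNA, PCR barcoding and Illumina sequencing. Binding is taken as pooled-replicate reads-per-million enrichment of pull-down relative to input.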
row,Sequence,binding signal
1,GATGATTGTTCTCCCAGCTGATGAATTGTTTTTTTCGAGTAAACAAATTTTCCTAATCTTTCTGTTCAAGCGCCATCTAC,4.84 RPM ratio (pull-down/input)
2,GATGATTGTTCTCCCAGCTGATGAATTTGGTGTGTCGAGTAAACAAATTTTCCTAATCTTTCTGTTCAAGCGCCATCTAC,3.91 RPM ratio (pull-down/input)
3,GATGATTGTTCTCCCAGCTGATGAATTGTCTCATTCGAGTAAACAAATTTTCCTAATCTTTCTGTTCAAGCGCCATCTAC,0.539 RPM ratio (pull-down/input)
4,GATGATTGTTCTCCCAGCTGATGAATTTTGCACGTCGAGTAAACAAATTTTCCTAATCTTTCTGTTCAAGCGCCATCTAC,3.32 RPM ratio (pull-down/input)
5,GATGATTGTTCTCCCAGCTGATGAATTCTTAGTTTCGAGTAAACAAATTTTCCTAATCTTTCTGTTCAAGCGCCATCTAC,0.302 RPM ratio (pull-down/input)
6,GATGATTGTTCTCCCAGCTGATGAATTTTGTGTTTCGAGTAAACAAATTTTCCTAATCTTTCTGTTCAAGCGCCATCTAC,5.3 RPM ratio (pull-down/input)
7,GATGATTGTTCTCCCAGCTGATGAATTTGCTTTCTCGAGTAAACAAATTTTCCTAATCTTTCTGTTCAAGCGCCATCTAC,5.95 RPM ratio (pull-down/input)
8,GATGATTGTTCTCCCAGCTGATGAATTACGTGACTCGAGTAAACAAATTTTCCTAATCTTTCTGTTCAAGCGCCATCTAC,0.737 RPM ratio (pull-down/input)
9,GATGATTGTTCTCCCAGCTGATGAATTGTGTAATTCGAGTAAACAAATTTTCCTAATCTTTCTGTTCAAGCGCCATCTAC,3.19 RPM ratio (pull-down/input)
10,GATGATTGTTCTCCCAGCTGATGAATTAGGTGGCTCGAGTAAACAAATTTTCCTAATCTTTCTGTTCAAGCGCCATCTAC,0.625 RPM ratio (pull-down/input)
11,GATGATTGTTCTCCCAGCTGATGAATTATAAAGATCGAGTAAACAAATTTTCCTAATCTTTCTGTTCAAGCGCCATCTAC,0.233 RPM ratio (pull-down/input)
12,GATGATTGTTCTCCCAGCTGATGAATTATTTCTGTCGAGTAAACAAATTTTCCTAATCTTTCTGTTCAAGCGCCATCTAC,0.335 RPM ratio (pull-down/input)
13,GATGATTGTTCTCCCAGCTGATGAATTCTTTGCATCGAGTAAACAAATTTTCCTAATCTTTCTGTTCAAGCGCCATCTAC,0.99 RPM ratio (pull-down/input)
14,GATGATTGTTCTCCCAGCTGATGAATTGCATTATTCGAGTAAACAAATTTTCCTAATCTTTCTGTTCAAGCGCCATCTAC,3.3 RPM ratio (pull-down/input)
15,GATGATTGTTCTCCCAGCTGATGAATTGTGTGTTTCGAGTAAACAAATTTTCCTAATCTTTCTGTTCAAGCGCCATCTAC,4.97 RPM ratio (pull-down/input)
16,GATGATTGTTCTCCCAGCTGATGAATTTTTCGCATCGAGTAAACAAATTTTCCTAATCTTTCTGTTCAAGCGCCATCTAC,0.898 RPM ratio (pull-down/input)
17,GATGATTGTTCTCCCAGCTGATGAATTGTGGCATTCGAGTAAACAAATTTTCCTAATCTTTCTGTTCAAGCGCCATCTAC,6.18 RPM ratio (pull-down/input)
18,GATGATTGTTCTCCCAGCTGATGAATTAAGTCCGTCGAGTAAACAAATTTTCCTAATCTTTCTGTTCAAGCGCCATCTAC,0.307 RPM ratio (pull-down/input)
